From PubChem BioAssay AID1159580 (chemical genetic matrix, 2015)
Among all 5,500 compounds or so, about 2,000 (36%) were called active. About 18% were inconclusive and are not listed. No stated cut-off is given here; in the data, active means normalized growth mostly below about 0.91 (no sharp cut-off); inconclusive means no clear call, values can overlap the other calls; inactive means mostly above about 0.92. Some of the results follow.

Assay: chemical genetic growth profiling, strain panel (AID 1159580);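 further: tested at 20 µM; growth read once vehicle control cultures reached saturation at 30 °C; 1 = growth at the plate median or of vehicle wells; lower values mean less growth of the strain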
Details: growth OD

Measured: normalized growth

CC1CC2C3CCC4=CC(=O)C=C[C@]4(C)[C@@]3(F)[C@@H](O)C[C@]2(C)[C@@]1(O)C(=O)CO (stereo partly drawn)
inactive: S. cerevisiae deletion strains, locus YAL013W, strain DEP1, active compounds read low 0.995 | S. cerevisiae deletion strains, locus YAL021C, strain ccr4, active compounds read low 0.974 | S. cerevisiae deletion strains, locus YAL026C, strain drs2, active compounds read low 0.987 | S. cerevisiae deletion strains, locus YAL030W, strain snc1, active compounds read low 0.96 | S. cerevisiae deletion strains, locus YBL061C, strain skt5, active compounds read low 0.99 | S. cerevisiae deletion strains, locus YBR009C, strain hhf1, active compounds read low 1.03 | S. cerevisiae deletion strains, locus YBR021W, strain FUR4, active compounds read low 0.984 | S. cerevisiae deletion strains, locus YBR023C, strain chs3, active compounds read low 0.983 | S. cerevisiae deletion strains, locus YBR171W, strain sec66, active compounds read low 0.982 | S. cerevisiae deletion strains, locus YBR229C, strain ROT2, active compounds read low 0.989 | S. cerevisiae deletion strains, locus YBR231C, strain swc5, active compounds read low 1.06 | S. cerevisiae deletion strains, locus YBR279W, strain paf1, active compounds read low 1 | S. cerevisiae deletion strains, locus YCL011C, strain gbp2, active compounds read low 0.954 | S. cerevisiae deletion strains, locus YCL016C, strain dcc1, active compounds read low 0.978 | S. cerevisiae deletion strains, locus YCL029C, strain bik1, active compounds read low 0.979 | S. cerevisiae deletion strains, locus YCL061C, strain MRC1, active compounds read low 0.995 | S. cerevisiae deletion strains, locus YCL069W, strain vba3, active compounds read low 0.995 | S. cerevisiae deletion strains, locus YCR088W, strain abp1, active compounds read low 0.996 | S. cerevisiae deletion strains, locus YDL005C, strain med2, active compounds read low 0.973 | S. cerevisiae deletion strains, locus YDL035C, strain GPR1, active compounds read low 1.03 | S. cerevisiae deletion strains, locus YDL040C, strain nat1, active compounds read low 0.975 | S. cerevisiae deletion strains, locus YDL074C, strain BRE1, active compounds read low 0.979 | S. cerevisiae deletion strains, locus YDL101C, strain DUN1, active compounds read low 0.976 | S. cerevisiae deletion strains, locus YDL185W, strain tfp1, active compounds read low 0.982 | S. cerevisiae deletion strains, locus YDL192W, strain arf1, active compounds read low 0.974 | S. cerevisiae deletion strains, locus YDR001C, strain nth1, active compounds read low 0.988 | S. cerevisiae deletion strains, locus YDR069C, strain doa4, active compounds read low 0.979 | S. cerevisiae deletion strains, locus YDR101C, strain arx1, active compounds read low 0.984 | S. cerevisiae deletion strains, locus YDR137W, strain rgp1, active compounds read low 0.987 | S. cerevisiae deletion strains, locus YDR159W, strain sac3, active compounds read low 1.01 | S. cerevisiae deletion strains, locus YDR162C, strain NBP2, active compounds read low 1.02 | S. cerevisiae deletion strains, locus YDR195W, strain ref2 0.99 | S. cerevisiae deletion strains, locus YDR297W, strain sur2, active compounds read low 0.995 | S. cerevisiae deletion strains, locus YDR318W, strain mcm21, active compounds read low 0.983 | S. cerevisiae deletion strains, locus YDR334W, strain swr1, active compounds read low 0.976 | S. cerevisiae deletion strains, locus YDR335W, strain msn5, active compounds read low 0.984 | S. cerevisiae deletion strains, locus YDR388W, active compounds read low 0.968 | S. cerevisiae deletion strains, locus YDR392W, strain spt3, active compounds read low 0.904 | S. cerevisiae deletion strains, locus YDR502C, strain sam2, active compounds read low 0.991 | S. cerevisiae deletion strains, locus YEL003W, strain gim4, active compounds read low 0.963 | S. cerevisiae deletion strains, locus YEL037C, strain rad23, active compounds read low 0.976 | S. cerevisiae deletion strains, locus YEL061C, strain CIN8 (second series), active compounds read low 0.988 | S. cerevisiae deletion strains, locus YEL061C, strain CIN8, active compounds read low 0.994 | S. cerevisiae deletion strains, locus YER015W, strain faa2, active compounds read low 0.991 | S. cerevisiae deletion strains, locus YER016W, strain bim1, active compounds read low 0.95 | S. cerevisiae deletion strains, locus YER110C, active compounds read low 0.958 | S. cerevisiae deletion strains, locus YER111C, strain swi4, active compounds read low 0.983 | S. cerevisiae deletion strains, locus YER155C, strain BEM2 (second series), active compounds read low 1.03 | S. cerevisiae deletion strains, locus YER155C, strain BEM2, active compounds read low 0.984 | S. cerevisiae deletion strains, locus YER167W, strain BCK2, active compounds read low 1 | S. cerevisiae deletion strains, locus YFR010W, strain ubp6, active compounds read low 1.01 | S. cerevisiae deletion strains, locus YGL078C, strain dbp3, active compounds read low 0.971 | S. cerevisiae deletion strains, locus YGL086W, strain mad1, active compounds read low 0.98 | S. cerevisiae deletion strains, locus YGL167C, strain pmr1, active compounds read low 0.983 | S. cerevisiae deletion strains, locus YGL173C, strain kem1, active compounds read low 0.979 | S. cerevisiae deletion strains, locus YGL227W, strain vid30, active compounds read low 0.999 | S. cerevisiae deletion strains, locus YGL240W, strain doc1, active compounds read low 1.01 | S. cerevisiae deletion strains, locus YGL248W, strain PDE1, active compounds read low 0.98 | S. cerevisiae deletion strains, locus YGL253W, strain hxk2, active compounds read low 0.974 | S. cerevisiae deletion strains, locus YGR135W, strain pre9, active compounds read low 0.969 | S. cerevisiae deletion strains, locus YGR229C, strain SMI1, active compounds read low 1.02 | S. cerevisiae deletion strains, locus YGR252W, strain gcn5, active compounds read low 1.02 | S. cerevisiae deletion strains, locus YHR013C, strain ard1, active compounds read low 0.954 | S. cerevisiae deletion strains, locus YHR027C, strain rpn1, active compounds read low 0.992 | S. cerevisiae deletion strains, locus YHR030C, strain SLT2, active compounds read low 0.99 | S. cerevisiae deletion strains, locus YHR079C, strain IRE1 (second series), active compounds read low 0.965 | S. cerevisiae deletion strains, locus YHR094C, strain hxt1, active compounds read low 0.97 | S. cerevisiae deletion strains, locus YHR129C, strain ARP1, active compounds read low 0.993 | S. cerevisiae deletion strains, locus YHR142W, strain chs7, active compounds read low 0.959 | S. cerevisiae deletion strains, locus YHR200W, strain rpn10, active compounds read low 0.983 | S. cerevisiae deletion strains, locus YIL066C, strain RNR3, active compounds read low 1 | S. cerevisiae deletion strains, locus YIL073C, strain SPO22, active compounds read low 0.972 | S. cerevisiae deletion strains, locus YIL125W, strain kgd1, active compounds read low 0.963 | S. cerevisiae deletion strains, locus YIR030C, strain dcg1, active compounds read low 0.965 | S. cerevisiae deletion strains, locus YJL092W, strain hpr5, active compounds read low 0.963 | S. cerevisiae deletion strains, locus YJL095W, strain BCK1 (second series), active compounds read low 0.945 | S. cerevisiae deletion strains, locus YJL095W, strain BCK1, active compounds read low 0.96 | S. cerevisiae deletion strains, locus YJL115W, strain asf1, active compounds read low 0.976 | S. cerevisiae deletion strains, locus YJL129C, strain trk1, active compounds read low 0.965 | S. cerevisiae deletion strains, locus YJL134W, strain LCB3, active compounds read low 0.99 | S. cerevisiae deletion strains, locus YJL154C, strain vps35, active compounds read low 0.966 | S. cerevisiae deletion strains, locus YJL164C, strain tpk1, active compounds read low 1 | S. cerevisiae deletion strains, locus YJL166W, strain qcr8, active compounds read low 1 | S. cerevisiae deletion strains, locus YJL168C, strain set2, active compounds read low 0.966 | S. cerevisiae deletion strains, locus YJL187C, strain SWE1 (second series), active compounds read low 0.982 | S. cerevisiae deletion strains, locus YJR043C, strain POL32, active compounds read low 1.04 | S. cerevisiae deletion strains, locus YKL009W, strain mrt4, active compounds read low 0.963 | S. cerevisiae deletion strains, locus YKL068W, active compounds read low 0.987 | S. cerevisiae deletion strains, locus YKL085W, strain MDH1 (second series), active compounds read low 0.985 | S. cerevisiae deletion strains, locus YKL085W, strain MDH1, active compounds read low 0.985 | S. cerevisiae deletion strains, locus YKL160W, strain elf1, active compounds read low 0.943 | S. cerevisiae deletion strains, locus YKR001C, strain vps1, active compounds read low 0.968 | S. cerevisiae deletion strains, locus YKR026C, strain gcn3, active compounds read low 0.993 | S. cerevisiae deletion strains, locus YKR091W, strain srl3, active compounds read low 0.97 | S. cerevisiae deletion strains, locus YLL001W, strain dnm1, active compounds read low 1.01 | S. cerevisiae deletion strains, locus YLL026W, active compounds read low 0.997 | S. cerevisiae deletion strains, locus YLL041C, strain sdh2, active compounds read low 0.96 | S. cerevisiae deletion strains, locus YLR027C, strain aat2, active compounds read low 0.997 | S. cerevisiae deletion strains, locus YLR039C, strain RIC1, active compounds read low 0.991 | S. cerevisiae deletion strains, locus YLR058C, strain SHM2, active compounds read low 0.984 | S. cerevisiae deletion strains, locus YLR102C, strain apc9, active compounds read low 0.982 | S. cerevisiae deletion strains, locus YLR221C, strain rsa3, active compounds read low 1.01 | S. cerevisiae deletion strains, locus YLR258W, strain gsy2, active compounds read low 0.962 | S. cerevisiae deletion strains, locus YLR262C, strain YPT6 (second series), active compounds read low 0.985 | S. cerevisiae deletion strains, locus YLR262C, strain YPT6, active compounds read low 0.986 | S. cerevisiae deletion strains, locus YLR268W, strain sec22, active compounds read low 0.965 | S. cerevisiae deletion strains, locus YLR320W, strain mms22, active compounds read low 1.01 | S. cerevisiae deletion strains, locus YLR330W, strain CHS5, active compounds read low 0.99 | S. cerevisiae deletion strains, locus YLR342W, strain FKS1 (second series), active compounds read low 1.02 | S. cerevisiae deletion strains, locus YLR342W, strain FKS1, active compounds read low 0.977 | S. cerevisiae deletion strains, locus YLR357W, strain rsc2, active compounds read low 0.994 | S. cerevisiae deletion strains, locus YLR370C, strain arc18, active compounds read low 0.99 | S. cerevisiae deletion strains, locus YLR371W, strain rom2, active compounds read low 0.96 | S. cerevisiae deletion strains, locus YLR384C, strain iki3, active compounds read low 1.01 | S. cerevisiae deletion strains, locus YLR418C, strain cdc73, active compounds read low 0.974 | S. cerevisiae deletion strains, locus YML016C, strain PPZ1, active compounds read low 0.989 | S. cerevisiae deletion strains, locus YML032C, strain rad52, active compounds read low 0.981 | S. cerevisiae deletion strains, locus YML120C, strain ndi1, active compounds read low 0.979 | S. cerevisiae deletion strains, locus YML124C, strain tub3, active compounds read low 0.973 | S. cerevisiae deletion strains, locus YMR058W, strain fet3, active compounds read low 0.988 | S. cerevisiae deletion strains, locus YMR078C, strain ctf18, active compounds read low 0.958 | S. cerevisiae deletion strains, locus YMR125W, strain sto1, active compounds read low 0.97 | S. cerevisiae deletion strains, locus YMR129W, active compounds read low 0.975 | S. cerevisiae deletion strains, locus YMR205C, strain PFK2, active compounds read low 1.01 | S. cerevisiae deletion strains, locus YMR223W, strain ubp8, active compounds read low 0.977 | S. cerevisiae deletion strains, locus YMR231W, strain pep5, active compounds read low 0.987 | S. cerevisiae deletion strains, locus YMR263W, strain SAP30, active compounds read low 0.979 | S. cerevisiae deletion strains, locus YMR307W, strain GAS1, active compounds read low 1.03 | S. cerevisiae deletion strains, locus YNL067W, strain RPL9B, active compounds read low 0.961 | S. cerevisiae deletion strains, locus YNL071W, strain lat1, active compounds read low 0.993 | S. cerevisiae deletion strains, locus YNL128W, strain TEP1, active compounds read low 0.973 | S. cerevisiae deletion strains, locus YNL153C, strain GIM3, active compounds read low 0.981 | S. cerevisiae deletion strains, locus YNL209W, strain ssb2, active compounds read low 0.98 | S. cerevisiae deletion strains, locus YNL233W, strain BNI4, active compounds read low 0.965 | S. cerevisiae deletion strains, locus YNL248C, strain rpa49, active compounds read low 0.907 | S. cerevisiae deletion strains, locus YNL250W, strain rad50, active compounds read low 0.962 | S. cerevisiae deletion strains, locus YNL271C, strain bni1, active compounds read low 0.962 | S. cerevisiae deletion strains, locus YNL298W, strain CLA4, active compounds read low 0.966 | S. cerevisiae deletion strains, locus YNL307C, strain MCK1, active compounds read low 0.981 | S. cerevisiae deletion strains, locus YNL322C, strain KRE1 (second series), active compounds read low 0.96 | S. cerevisiae deletion strains, locus YNR049C, strain mso1, active compounds read low 0.968 | S. cerevisiae deletion strains, locus YNR052C, strain pop2, active compounds read low 0.966 | S. cerevisiae deletion strains, locus YOL012C, strain htz1 0.786 | S. cerevisiae deletion strains, locus YOL147C, strain pex11, active compounds read low 0.971 | S. cerevisiae deletion strains, locus YOR001W, strain rrp6, active compounds read low 1.04 | S. cerevisiae deletion strains, locus YOR061W, strain CKA2, active compounds read low 0.993 | S. cerevisiae deletion strains, locus YOR069W, strain VPS5, active compounds read low 0.986 | S. cerevisiae deletion strains, locus YOR070C, strain gyp1, active compounds read low 0.988 | S. cerevisiae deletion strains, locus YOR080W, strain dia2, active compounds read low 0.957 | S. cerevisiae deletion strains, locus YOR083W, strain WHI5, active compounds read low 0.914 | S. cerevisiae deletion strains, locus YOR106W, strain vam3, active compounds read low 0.942 | S. cerevisiae deletion strains, locus YOR136W, strain idh2, active compounds read low 0.986 | S. cerevisiae deletion strains, locus YOR144C, strain elg1, active compounds read low 0.972 | S. cerevisiae deletion strains, locus YOR184W, strain ser1, active compounds read low 0.979 | S. cerevisiae deletion strains, locus YOR265W, strain rbl2, active compounds read low 0.989 | S. cerevisiae deletion strains, locus YOR270C, strain vph1, active compounds read low 0.939 | S. cerevisiae deletion strains, locus YOR290C, strain snf2, active compounds read low 0.962 | S. cerevisiae deletion strains, locus YOR316C, strain cot1, active compounds read low 0.98 | S. cerevisiae deletion strains, locus YPL051W, strain arl3, active compounds read low 0.992 | S. cerevisiae deletion strains, locus YPL078C, strain atp4, active compounds read low 0.953 | S. cerevisiae deletion strains, locus YPL106C, strain sse1, active compounds read low 0.982 | S. cerevisiae deletion strains, locus YPL240C, strain hsp82, active compounds read low 1.01 | S. cerevisiae deletion strains, locus YPR119W, strain clb2, active compounds read low 0.973 | S. cerevisiae deletion strains, locus YPR141C, strain kar3, active compounds read low 0.961 | S. cerevisiae deletion strains, locus YPR163C, strain tif3, active compounds read low 0.981 | S. cerevisiae deletion strains, locus YPR167C, strain met16, active compounds read low 0.962 | S. cerevisiae deletion strains, strain wtn01, active compounds read low 0.963 | S. cerevisiae strains, strain wild type, active compounds read low 0.995
